Data on 112 compounds can be found in ChEMBL document CHEMBL4513216, “Probing the Open Global Health Chemical Diversity Library for Multistage-Active Starting Points for Next-Generation Antimalarials” (ACS Infect Dis, 2020).

The structures appear in SMILES notation. About 8,600 (12%) of roughly 69,000 compounds showed an effect of 50% or more. For the sample, strong results were picked, then their nearest neighbours and some compounds at random.

In this assay the test system is Plasmodium berghei. The experiment in a line: Screen against P. berghei liver stage (PbLuc), transformed with Luciferase, at 10uM. As to conditions: tested at 10 uM. The assay is classed as functional, HepG2.
Regarding `O=C(CN1CCOC(Cn2cccn2)C1)Nc1ccncc1` (configuration not stated), the INHIBITION was -18.2%.
`COCCN1C(=O)CCC12CCN(C(=O)NC(C)C)CC2`: the INHIBITION is reported as -38.4%.
As for `CC(C)(C)OC(=O)N[C@@H]1C[C@@H](O)CN(C(=O)c2ccc(F)cc2)C[C@H]1O`, the figure is 6.26%; as for `c1ccc(CCN2CCn3cc(Cn4cccn4)nc3C2)cc1`, 24.9%; as for `COCCOCC(=O)N1CCCC(c2ncc[nH]2)C1` (configuration not stated), -45%.
As to `c1cc(-c2n[nH]cc2-c2ccnc(N3CCCC3)n2)ccn1`, the INHIBITION amounted to 33.7%.
Under `Cn1ncc2c(=O)[nH]c(CN3CCc4ccccc4C3)nc21` stands 40%.
As for `CSC(C)(C)CNC(=O)NC1CCN(CC(F)F)CC1`, the figure is 33.7%; as for `CNC(=O)N1CC[C@@H]2CN(Cc3cccc(Cl)c3)S(=O)(=O)[C@@H]2CC1`, -2.17%; as for `O=C(C1CCCCC1)N1CCC2(COc3ncccc3S(=O)(=O)N2)C1` (configuration not stated), 50.7%.
Turning to `COCc1nc(C(=O)N2CCCC2c2cc(C)no2)cs1` (configuration not stated), the INHIBITION is -3.2%.
Under `CCN(C(=O)CCCOC)C(c1ccc(Cl)cc1)c1ccccn1` (configuration not stated) stands 31%; under `c1ccc(-n2ccc(CN3CCCC3Cn3cccn3)n2)cc1` (configuration not stated), 36.4%.
Under `COc1ccc(C2CNCCN2C(=O)c2nccc3ccccc23)cc1` (configuration not stated) stands 32.3%; under `CC(=O)N1CCO[C@@H]2CN(Cc3cccc(Cl)c3)C[C@@H]2C1`, 39.4%; under `O=C(Nc1ccnc(OC2CCOC2)c1)c1ccccc1Cl` (configuration not stated), 65.3%.
As for `Cc1nc(N2CCCC2)nc2c1CCN(Cc1ccco1)CC2`, the figure is 15.1%.
`CN1CC(C(=O)Nc2ccc(OCC(F)(F)C(F)F)nc2)CC1=O` (configuration not stated): the INHIBITION worked out at -14.6%.
As for `CCC[C@H]1CN(S(=O)(=O)c2cc(C)ccc2C)C[C@@H]1N`, the figure is 57.2%; as for `CCN(CC)C(=O)c1ccc(Cl)c(NC(=O)c2cc(C(C)C)on2)c1`, 43%.
As for `Cc1nc(N2CCC3(CCCN(CCO)C3=O)C2)c2sccc2n1` (configuration not stated), the figure is 40.5%; as for `Cc1ccc(CN2CCCn3c(nc(CN4CCCC4)cc3=O)C2)s1`, 43.2%.
Take `Cc1cc(N2CCN(c3nc4ccccc4cc3CO)CC2)nc(C)n1`: the INHIBITION worked out at 48.8%.
In the case of `COCCN(Cc1cccs1)c1nc(CCN)nc2ccccc12`, the INHIBITION was determined as -17.3%.
Under `CN(C)C(=O)[C@@H]1C[C@@H]2CCN(C3CCOCC3)C[C@H]2O1` stands 21.4%.
Under `Cc1ncncc1C(=O)N1CCC(O)(CN(C)Cc2ccc(F)cc2)C1` (configuration not stated) stands 6.32%; under `CC(=O)NCc1ccc(C(=O)N2CCCCC2Cn2cccn2)o1` (configuration not stated), 61.7%.
Regarding `Cc1nn(CCC#N)c(C)c1CCC(=O)N(C)C`, the INHIBITION is given as 49.5%.
As for `O=C(CCNC(=O)N1CCC(c2ccccc2)C1)N1CCCCC1` (configuration not stated), the figure is -24.5%; as for `O=C1CC2(CCN(S(=O)(=O)c3cccs3)C2)CN1c1cccc(F)c1` (configuration not stated), -20.8%; as for `Cc1cc(NCCc2nc(C)c[nH]2)nc(-c2ccccc2O)n1`, 43.6%.
As for `Cc1nc(CN2CCCC2c2ccsc2)nc2ccccc12` (configuration not stated), the figure is 53.8%; as for `CCC(CC)C(=O)Nc1ccc2oc(=O)n(CCN(C)C)c2c1`, 50.8%.
Regarding `COC1CC2(CCN(Cc3nccn3C)CC2)C1`, the INHIBITION is recorded as -43.1%.
As for `Cn1cccc(NC(=O)NCc2cccc(CO)c2)c1=O`, the figure is 42.4%; as for `Cc1ccc(C(=O)NS(=O)(=O)Cc2ccccc2)cc1S(C)(=O)=O`, 1.98%.
Under `Cc1nn(C)c(Cl)c1C1CCCN1CC(=O)N1CCOCC1` (configuration not stated) stands 33.6%.
Turning to `Cc1ccc(CN2CC[C@@H]3[C@@H](CO[C@H]3CN3CCN(C)CC3)C2)s1`, the INHIBITION came out at -35.9%.
On to `Cc1cnn(CCNCc2ccc(OCC(N)=O)cc2)c1`, for which the INHIBITION is -41.1%.
Under `O=C1CO[C@@H]2CN(CC3CCOCC3)C[C@H]2N1CC1CC1` stands 37.5%.
As for `Cc1cc(CN2CCN(c3ccc4nncn4n3)C(C)C2)no1` (configuration not stated), the figure is 59%.
As for `O=C(c1ccoc1)N1CCOCC2(CCN(C3CCOCC3)C2)C1` (configuration not stated), the figure is 34.4%; as for `Cn1ncc2c1CCCC2NCc1cccnc1` (configuration not stated), 3.3%.
For the compound `CCOC(=O)CCN(Cc1cccnc1)C(=O)c1cc(Cl)c[nH]1`, the INHIBITION worked out at 57.5%.
Under `CN(Cc1cc(C2CC2)[nH]n1)C(=O)C(c1cccnc1)N1CCCC1` (configuration not stated) stands 68.4%.
In the case of `N#Cc1ccc(CN2C(=O)c3ccccc3CS2(=O)=O)cc1`, the INHIBITION is on record as -9.35%.
On to `OC1(CNCCSc2ccccn2)CCCNC1` (configuration not stated), for which the INHIBITION is 38.3%.
Consider `O=C1CCCC2=Nc3nonc3NC(c3cc(Cl)ccc3F)C12` (configuration not stated), for which the INHIBITION came out at 76.8%.
Under `CN(Cc1ccncc1)C(=O)NCc1cn(-c2ccccc2)nn1` stands 56.3%; under `CN(CCc1ccccn1)C1CCCN(Cc2noc(C3CC3)n2)C1` (configuration not stated), 24.1%.
Turning to `CO[C@@H]1CCN(Cc2ccoc2)[C@H]1Cc1ccccc1`, the INHIBITION is reported as 29.5%.
As for `COCCN1CCN(S(=O)(=O)C2CC2)Cc2ccc(C)nc21`, the figure is 0.804%; as for `CCn1nc2ccc(S(=O)(=O)N3CCSCC3)cn2c1=O`, 7.92%.
As for `O=C(Cc1ccccc1Cl)NCCN1CCC(c2cccs2)CC1`, the INHIBITION came out at 56.6%.
With `NS(=O)(=O)CCN1CCN(c2ccccc2O)CC1`, the INHIBITION is -24.7%.
As for `Cc1ccc(Oc2ncccc2CNS(=O)(=O)N2CCOCC2)cn1`, the INHIBITION is listed as 70.1%.
Under `CCC(Nc1cccc(OC)c1)C(=O)NCc1nc(C)cc(=O)[nH]1` (configuration not stated) stands 36.4%; under `COCCn1ccc2cc(C(=O)N3CCN(S(C)(=O)=O)CC3)ccc21`, -0.448%; under `O=S(=O)(c1c(N2CCCCC2)ccc2nonc12)N1CCCCC1`, 8.41%.
Turning to `Cc1ccc(CN2CCCC3(CCN(S(=O)(=O)N(C)C)C3)C2)o1` (configuration not stated), the INHIBITION is on record as 48.3%.
In the case of `COCC(=O)NCCc1ccc(Cl)s1`, the INHIBITION is listed as 28.4%.
With `CCC(NC(=O)CC1CCN(C(C)C)CC1)c1cn2cccnc2n1` (configuration not stated), the INHIBITION is 51.3%.
With `N#Cc1ccccc1Cn1cncn1`, the INHIBITION is on record as 25.3%.
As for `Oc1cccc(CN2C[C@@H]3CC[C@H]2CN(Cc2ccc(F)cc2)C3)c1`, the figure is 39.5%.
As for `CC(C)C(=O)NCCNC(=O)C12CCC(=O)N1c1cc(Cl)ccc1S2` (configuration not stated), the figure is 57.6%; as for `COc1ccc(-c2cc(C3CCN(C(C)=O)CC3)ccn2)cc1`, -24.1%; as for `c1cc(CN2CCCC3(COCCN(Cc4c[nH]nn4)C3)C2)cs1` (configuration not stated), -4.88%.
As for `Cc1nn(CC(=O)Nc2ccon2)cc1Br`, the figure is 20.1%; as for `O=C(CCc1ccccc1F)NC1CCCN(c2ccccn2)C1` (configuration not stated), -40.55%; as for `COCCOc1ccnc(-c2noc([C@@H]3CCCN3CC(C)(C)C)n2)c1`, 53.2%.
For the compound `COc1ccc(CCNC(=O)C(C)Nc2ccc(C)c(C)c2)cc1` (configuration not stated), the INHIBITION is 58.5%.
For the compound `CCSCCC(=O)N1CCc2[nH]nc(COc3ccccc3)c2C1`, the INHIBITION is reported as 10.9%.
With `O=C(NCCc1cccs1)[C@]12COC[C@H]1CN(C1CCOCC1)C2`, the INHIBITION was determined as 61.1%.
Under `O=C(c1cnc(-c2ccco2)s1)N1CCOc2ncccc21` stands -40.6%.
As for `CC(C)CNC(=O)c1cc(C2CC2)nc2onc(C3CCNCC3)c12`, the figure is 13.5%; as for `Cc1nc(CN2CCN(C(=O)CC(C)(C)c3ccccc3)CC2)no1`, -73.6%.
Regarding `CC(C)c1nc(CN2CCCN(Cc3nccn3C)CC2)no1`, the INHIBITION was -23.8%.
Under `Cc1cc(C)n(CC(=O)N2CCCCC2CCN2CCCC2=O)c(=O)n1` (configuration not stated) stands 44.2%; under `CCc1nn(-c2cc(Oc3cccc(C)c3)nc(C)n2)c(N)c1C#N`, -7.81%; under `CN(CC(=O)Nc1nc2c(s1)CCCCCC2)C(=O)c1ccco1`, 74.4%.
As for `COc1ccc(Cl)cc1NCc1nc2[nH]c(C)c(C)c(=O)n2n1`, the figure is 16%; as for `Cn1cc(CN2C[C@H]3CCC[C@@H](CNc4ncccn4)[C@H]3C2)cn1`, 31.2%.
Under `COc1cc(C(=O)Nc2nc(C)no2)cc(Cl)c1OC` stands 77%.
`O=C(CCc1ccsc1)N1CCC(Nc2cccnn2)CC1`: the INHIBITION is 25.1%.
Under `CCn1nc(C)c2nnn(CC(=O)Nc3ccccc3)c(=O)c21` stands 49.9%; under `Cc1nc(C(=O)N(C)C2CC(=O)N(Cc3ccccc3)C2=O)cs1` (configuration not stated), 8.51%; under `Cc1cc(S(=O)(=O)NCC[S+](C)[O-])c(F)cc1F` (configuration not stated), 37.6%.
As for `Cc1nc(C)n(C2CCCN(C(=O)Cc3cn4ccccc4n3)C2)n1` (configuration not stated), the figure is 25.4%; as for `Cc1nc([C@@H]2C[C@@H]3CCN(C(=O)c4ccsc4)C[C@H]3O2)no1`, 18.5%.
Under `O=C(NCc1ccccn1)[C@@H]1COC[C@H]2CN(C3CCC3)C[C@H]21` stands 26.4%; under `Cc1cc(C)cc(CN2CCC3(CC2)CC(Nc2ncccn2)CO3)c1` (configuration not stated), 50.7%; under `c1cnc(N2Cc3nccn3CC(COc3cccnc3)C2)nc1` (configuration not stated), -13.2%.
For the compound `COCC(=O)N1CCC2(CC1)CN(c1ncccn1)CCO2`, the INHIBITION is 57.9%.
For the compound `CC(C)CNC(=O)CN1C=Nc2ccccc2S1(=O)=O`, the INHIBITION worked out at 56.1%.
As for `O=C(c1cscn1)N1CC[C@]2(C[C@@H](OCCN3CCCC3)CO2)C1`, the figure is 43.2%.
Regarding `COCC(=O)N1CC(c2csc(NC(C)=O)n2)C1`, the INHIBITION was 2.71%.
As for `CNS(=O)(=O)c1cccc(CNc2ccc(C#N)cn2)c1`, the figure is -14.9%.
As for `CC(=O)OC1CN(c2nc3c(Cl)cccc3s2)C1`, the figure is -56.7%.
For the compound `CCCn1nccc1-c1cnc(CC2CCN(C(C)=O)C2)cn1` (configuration not stated), the INHIBITION is on record as 19.3%.
`CNC(=O)c1cn2cc(-c3ccccc3Cl)n(CC=C(C)C)c(=O)c2n1`: the INHIBITION is on record as 61.9%.
Under `CN(C)C(=O)c1ccc(-c2cccc3c2CCNC3)cc1` stands 33.9%.
As for `Cc1csc(CNCc2c(C)nn(C)c2N2CCOCC2)n1`, the figure is -19.7%; as for `Cc1nnc(NC(=O)CN2CCCC2c2c(C)nn(C)c2C)s1` (configuration not stated), -24.2%.
As to `Cc1ncc(Cl)c(C(=O)N2CCCC(n3nc(C)nc3C)C2)n1` (configuration not stated), the INHIBITION is recorded as 17.265%.
On to `CCNC(c1ccc(Br)cc1)c1cccnc1` (configuration not stated), for which the INHIBITION is 3.15%.
For `CC(NC(=O)NCc1cccnc1N(C)C)c1cccs1` (configuration not stated), the INHIBITION is recorded as 37.9%.
As for `CC(=O)N1CC[C@@H]2CN(Cc3ccncc3)S(=O)(=O)[C@@H]2CC1`, the figure is -10.5%.
As for `COC(=O)c1cc(C(=O)N2CCCC(C)C2)n(-c2ccccc2)n1` (configuration not stated), the figure is 8.5%; as for `CC(C)O[C@H]1CN(Cc2cnc3c(-c4ccccc4)cnn3c2)C[C@@H]1O`, 8.74%; as for `COCCc1noc(CN2CCCC2c2c(C)nn(C)c2OC)n1` (configuration not stated), 17.4%.
As for `CC(C)c1nc(CN(C)S(=O)(=O)c2cccs2)cs1`, the INHIBITION came to 55.4%.
On to `COc1ccc(-c2cccc3c2OC(CN)C3)cc1F` (configuration not stated), for which the INHIBITION is 47.1%.
